Bioassay records (PubChem BioAssay)
TRHR ag: TRH receptor (human) agonism. TRHR cells, calcium flux fluo-8, FDSS agonist mode. activation, % at 2 µM. 0.18% of 360,000 active. AID 493084; note: 0% is about no effect
Target sequence (P34981 whole entry, looked up): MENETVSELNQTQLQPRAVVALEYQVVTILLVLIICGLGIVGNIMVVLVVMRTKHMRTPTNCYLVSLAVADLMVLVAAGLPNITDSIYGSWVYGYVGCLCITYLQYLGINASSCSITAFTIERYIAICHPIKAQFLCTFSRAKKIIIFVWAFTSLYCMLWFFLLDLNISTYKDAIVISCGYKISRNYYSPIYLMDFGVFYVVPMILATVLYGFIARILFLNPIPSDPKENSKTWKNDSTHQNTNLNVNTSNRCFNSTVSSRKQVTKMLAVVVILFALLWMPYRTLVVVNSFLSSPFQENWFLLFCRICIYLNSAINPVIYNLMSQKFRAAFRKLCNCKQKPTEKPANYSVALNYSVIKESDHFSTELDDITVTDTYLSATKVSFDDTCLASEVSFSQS
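TRHR-expressing cells, plated overnight in medium with 10% serum, were loaded with fluo-8 calcium dye at room temperature. After a 10 s baseline, library compound was pin-added and calcium release was recorded kinetically (ex 480/em 530) as agonist response.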
D1 antag: blocks dopamine activation of the human D1 receptor. activity change, negative = inhibition, % at 10 µM. HEK293 TREx D1 cells, calcium flux, dopamine EC80; hits give low values. 3.2% of 360,000 active. P21728. AID 504652; in the data active = activity change below about -30%; note: % is set by controls: 0 for no effect and ±100 for the full control effect
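HEK293 T-REx cells expressing inducible, force-coupled D1 receptor; no-wash Ca dye, 30–90 min RT. Cmpd → 180 s read at 1 Hz → EC80 DA → 180 s read.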
D1 ag: activates the human D1 dopamine receptor. P21728. HEK293 T-REx D1 cells, calcium flux, agonist mode. activation, % at 2 µM. 1% of 360,000 active. AID 504660; note: 0% is about no effect
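Inducible HEK293 T-REx D1 cells, force-coupled to calcium signalling, were plated at 4000 cells/well with tetracycline and held overnight at 30 C. After no-wash calcium dye loading, compound-evoked calcium rise over 180 s flagged agonists.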
TRHR PAM: allosteric enhancers of human TRH receptor. P34981. TRHR cells, fluo-8 calcium fluorescence, EC20 TRH enhancement. enhancement, % at 2 µM. 0.66% of 360,000 active; in the data active = enhancement above about 30%; note: 0% is about no effect
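TRHR-expressing cells loaded with fluo-8 calcium dye were read kinetically (ex 480/em 530) during compound addition, then stimulated with an EC20 of TRH (10 nM final). Enhancement of the Gq-mediated intracellular calcium response was scored.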
D1 PAM: enhances dopamine response at the human D1 receptor; P21728; HEK293 TREx D1 cells, calcium flux, dopamine EC20 potentiation; potentiation, % at 10 µM; 0.036% of 360,000 active; in the data active = potentiation above about 30%; note: 0% is about no effect
Starred values were filed as active, the others as inactive; . = no result shown. An excerpt weighted towards active compounds, which were near 4.6% of everything screened. Cut-off read from the data, not from the text of the source, unless noted: active = activation above about 30%; inactive = the rest.

SMILES	TRHR ag	D1 antag	D1 ag	TRHR PAM	D1 PAM
N#Cc1c(NC(=S)NC(=O)c2ccccc2)sc2c1CCN(CCc1ccccc1)C2	11	-5	48*	4	-4
COc1ccc(/C=C(\C#N)C(=O)OCC(=O)NCc2ccccc2)cc1	0	0	0	0	1
Cc1ccc(OCCn2cc(C=O)c3ccccc32)cc1	0	-34*	7	0	-4
CC(=O)OCC(=O)c1c[nH]c2ccccc12	1	11	0	-9	-6
COc1ccc(N2CCN(C(=S)Nc3ccccc3)CC2)cc1	0	-11	-2	-4	11
O=C(CSc1ccccc1C(=O)O)NC1CCCCCCC1	0	-9	1	-5	-3
COc1ccc(/C=C(\NC(=O)c2ccc(OC)cc2)C(=O)NC(CCSC)C(=O)O)cc1 (stereo unspecified)	0	-3	1	-2	-10
COc1ccc(S(=O)(=O)N2CCC(C(=O)NCc3ccc(C)cc3)CC2)cc1	0	16	0	4	1
CCn1c(SCC(=O)N(C)CC(=O)Nc2ccc(OC)cc2)nnc1-c1ccco1	-1	-24	1	38*	1
CCCN(C(=O)C(NC(=O)c1ccccc1)C(C)C)c1c(N)n(Cc2ccccc2)c(=O)[nH]c1=O (stereo unspecified)	0	-77*	0	-3	-20
CC(CCN1CCN(c2ccccc2)CC1)c1ccccc1 (stereo unspecified)	0	-54*	1	5	-8
CCCN1C(=O)/C(=C/C=C2\N(CC)c3ccccc3C2(C)C)SC1=S	24	0	63*	1	-2
COc1ccc(CCNCc2cc(C)n(-c3ccc(OC)cc3)c2C)cc1	0	-6	55*	-14	-8
COc1ccccc1CNCC(O)(c1ccc(F)cc1)c1ccc(F)cc1	1	-52*	2	-8	-10
COc1ccc(N=C2NC(=O)C(CC(=O)NCCc3ccc(OC)c(OC)c3)S2)cc1 (stereo unspecified)	0	-38*	4	2	0
CCCCN(C)CC(O)Cn1cc(/C=C/C(=O)c2ccc(C)cc2)c2ccccc21 (stereo unspecified)	2	-18	33*	1	-5
Cc1nc(/C=C/c2ccccc2)[nH]c(=O)c1-c1ccccc1	1	-43*	-1	-2	-4
Cc1nn(C)c2c1c(-c1ccccc1)cc(=O)n2Cc1ccc(Cl)cc1	1	-5	18	39*	-5
COC(=O)c1ccc(CSc2ccc3nnc(-c4cccc(F)c4)n3n2)o1	0	-30*	-1	-3	0
O=C(Nc1ccc(OC(F)(F)F)cc1)Nc1cccc([N+](=O)[O-])c1	3	-47*	30*	-1	-15
Oc1[nH]c2ccccc2c1N=NC(=S)NCC1CCCO1 (stereo unspecified)	-1	-45*	1	0	-3
CC1CCCCN1CCCNC(=O)c1cc(Sc2ccc(Cl)cc2)nc2ccccc12 (stereo unspecified)	0	-20	16	-2	-4
COC(=O)c1cc(NC(=O)c2nccnc2C(=O)O)cc(C(=O)OC)c1	0	-2	1	-6	.
Cc1ccc(NC(=O)CSc2nnc(-c3ccc([N+](=O)[O-])cc3)o2)c(C)c1	0	-4	51*	2	0
CCCCN(CC)CCNC(=O)c1cc2c(=O)[nH]c3ccccc3c2n1C	0	-6	0	7	4
SMILES	TRHR ag	D1 antag	D1 ag	TRHR PAM	D1 PAM
COc1ccc(NC(=O)c2c(NC(=O)C(F)(F)F)sc3c2CCCCC3)cc1	5	-36*	59*	-6	-2
CCOc1cc(N2CCOCC2)c(OCC)cc1NC(=O)C1CCCC1	0	9	5	27	-4
N#C/C(=C/c1ccc(O)cc1)c1nc(-c2ccc(-c3ccccc3)cc2)cs1	2	-12	2	43*	-1
COc1ccc2nc(NC(=O)c3cccc(-c4cc5ccccc5oc4=O)c3)sc2c1	1	-33*	2	0	-7
NNC(=O)c1sccc1OCc1ccc(Cl)cc1Cl	0	-32*	10	-2	-6
COC(=O)c1sc(NC(=S)NC(=O)c2ccccc2F)nc1C	0	-16	-1	-2	-11
CCOc1ccc(-c2cc(NC(=O)c3c(F)cccc3F)c(C(=O)O)s2)cc1	0	-49*	0	-1	-8
COC(=O)C1=C(C)NC2=C(C1c1ccc(O)cc1)S(=O)(=O)c1ccccc12 (stereo unspecified)	0	-18	2	-2	-5
Cc1cc(/C=N/Nc2nc(N3CCOCC3)nc(N3CCOCC3)n2)c(C)n1-c1ccccc1	-1	5	2	32*	-2
Cc1cccc(-c2nnc(SCC(=O)NCc3ccc4c(c3)OCO4)n2C)c1	-1	0	2	-4	0
Cc1nc2ccc([N+](=O)[O-])cc2c(=O)n1Cc1cccc(Br)c1	1	6	-4	-18	-2
COc1ccc(CCC(=O)NCCc2ccc(OC)c(OC)c2)cc1	-1	-7	4	8	-10
CCC1CCC(C(=O)NC(C(=O)Nc2cccc(OC)c2)C(C)C)CC1 (stereo unspecified)	0	-32*	4	-9	-1
CCN1CN=C(NS(=O)(=O)c2ccc(C)cc2)NC1	0	.	34*	9	-1
O=C(O)c1cc(-c2ccc(/C=C3/SC(=S)N(Cc4ccccc4)C3=O)o2)ccc1Cl	-1	4	7	14	-6
CC1(C)C2CCC1(CS(=O)(=O)NC1CCCC1)C(=O)C2 (stereo unspecified)	0	12	4	-3	-1
CC(=O)Nc1ccc(Nc2ncnc3c2cnn3-c2ccc(C)cc2C)cc1	0	.	-2	-9	-4
CCOc1ccc(N(C)c2ccc(/C=C3/SC(=S)NC3=O)cc2)cc1	23	-12	133*	-1	-5
COC(=O)CN(C(=O)CSc1nnc(-c2cccc(OC)c2)o1)c1ccc(OC)cc1	0	0	3	6	3
CN(C)S(=O)(=O)c1ccc2nc(NC(=O)c3cccnc3)sc2c1	0	5	2	-5	-2
CC(=O)c1c(Cl)nc2ccc(Br)cc2c1-c1ccccc1	0	3	2	35*	8
CCOc1ccccc1NC(=O)N1CCCC1C(=O)Nc1nnc(CC)s1 (stereo unspecified)	-1	3	1	1	-2
O=C(NCc1ccc(F)cc1)C1CCN(S(=O)(=O)c2ccc(Br)s2)CC1	0	-30*	0	-5	-6
COC(=O)c1cc(CNC(=O)C(C)NS(=O)(=O)c2ccc(C)c(C)c2)ccc1OC (stereo unspecified)	0	-14	-1	-7	-4
NS(=O)(=O)c1ccc(CCNC(=O)c2ccc3ccccc3n2)cc1	0	-31*	2	-5	-10
